Assay outcomes (PubChem BioAssay)
A selection: hits, their analogues and other compounds. The true share with any hit is near 1.8%.
HDAC3 inhib – HDAC3 deacetylase inhibitors, primary screen, biochemical, fluorescence, cell-free homogeneous | inhibition, % at 8.3 µM | recombinant HDAC3, fluorogenic peptide/trypsin coupled | 0.15% of 320,000 active; in the data active = inhibition above about 26%, passing the limit was not always enough
Target sequence (O15379 whole entry, looked up): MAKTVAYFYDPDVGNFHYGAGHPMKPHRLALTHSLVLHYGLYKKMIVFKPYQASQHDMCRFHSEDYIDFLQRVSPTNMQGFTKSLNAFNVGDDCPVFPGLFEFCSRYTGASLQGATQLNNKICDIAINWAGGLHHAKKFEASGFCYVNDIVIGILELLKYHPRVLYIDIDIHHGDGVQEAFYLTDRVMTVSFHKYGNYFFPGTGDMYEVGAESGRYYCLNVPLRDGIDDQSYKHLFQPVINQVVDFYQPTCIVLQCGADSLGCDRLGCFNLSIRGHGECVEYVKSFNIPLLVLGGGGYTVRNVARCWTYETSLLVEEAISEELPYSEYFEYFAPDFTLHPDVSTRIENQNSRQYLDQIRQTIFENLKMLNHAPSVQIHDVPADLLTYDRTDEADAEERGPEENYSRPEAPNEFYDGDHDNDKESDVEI
GRK2 aptamer HTS – compounds blocking aptamer binding on GRK2 – biochemical, human GRK2, bead flow cytometry, HTS, primary screen | Beta-adrenergic receptor kinase 1 (Homo sapiens), P25098 | FAM-aptamer displacement from GRK2 | inhibition of aptamer binding, % at 10 µM | 0.59% of 330,000 active;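 active = inhibition of aptamer binding above 40%, roughly 3 SD of noise, on plates passing a quality check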;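 also: median bead fluorescence of bound FAM aptamer so fluorescent compounds give negative values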
Neddyl block – inhibitors of cullin neddylation, primary screen, biochemical, TR-FRET, uHTS, NAE and Ubc12; 0.58% of 360,000 active; NEDD8-conjugating enzyme Ubc12 (Homo sapiens) + NEDD8-activating enzyme E1 regulatory …; inhibition, % at 25 µM; in the data active = inhibition above about 36%
Cardio protect – cardioprotection against H2O2-induced cell death, primary screen, uHTS, H9c2 cells, ATPLite luminescence | H9c2 cardiomyocytes, H2O2 injury protection, 2 h | protection from H2O2 cell death, % at 20 µM | 0.63% of 360,000 active | AID 588492, 2011;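 active = compounds giving at least 50% protection of heart cells from peroxide-induced death in the single-dose screen, raw or plate-pattern-corrected value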;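 also: 0% = DMSO wells with peroxide and 100% = DMSO wells without peroxide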
GRK2 inh confirm – GRK2 aptamer-displacing inhibitors, retest, confirmation, biochemical, cherry pick 1, bead flow cytometry. shares compounds with GRK2 aptamer HTS. bead-bound GRK2, FAM-aptamer displacement. aptamer displacement, % at 10 µM. 4% of 2,000 active. AID 504451, 2011;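 active = aptamer displacement above 40%, near three times the noise of non-fluorescent compounds, on plates passing quality checks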;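 also: negative values mostly reflect intrinsic compound fluorescence rather than true enhancement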
FAM quench CP1 – aptamer fluorescence quenching in GRK2 counter-screen; shares compounds with GRK2 aptamer HTS; Carboxyfluorescein RNA aptamer on beads, flow cytometry quenching; hits give low values; fluorescence response (% of DMSO), % at 10 µM; 2,000 tested, under 10 active; AID 504580;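 active = compounds that quench the bead-bound fluorescent RNA probe, cutting fluorescence to under half of the solvent control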;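 also: counterscreen run without GRK2 so only probe quenching by compound is measured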
GRK2 confirm 2 – GRK2 aptamer-displacing inhibitors, hit retest, confirmation, biochemical, cherry pick 2, bead flow cytometry; shares compounds with GRK2 aptamer HTS; bead-bound GRK2, FAM-aptamer displacement; inhibition of aptamer binding, % at 10 µM; 360 tested, under 10 active;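 active = inhibition of aptamer binding above 40%, about triple the noise seen with nonglowing compounds, on plates passing quality control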;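 also: negative values mostly come from compounds that fluoresce themselves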
FAM quench SP – quenches fluorescent RNA aptamer, GRK2 hit artifact; shares compounds with GRK2 aptamer HTS; carboxyfluorescein RNA aptamer beads, flow cytometry quenching; hits give low values; fluorescence response vs DMSO, % at 10 µM; 360 tested, under 10 active;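 active = response vs DMSO under 50%, meaning signal dropped by over half, treated as fluorescence quencher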;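 also: labelled aptamer on streptavidin beads without GRK2 as a quench counter-screen; 100% = bead fluorescence of DMSO wells and lower means quenching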
Starred values were filed as active, the others as inactive; ? = inconclusive; . = no result given.

SMILES | HDAC3 inhib | GRK2 aptamer HTS | Neddyl block | Cardio protect | GRK2 inh confirm | FAM quench CP1 | others
CC(Oc1ccccc1Cl)C(=O)N1CCOCC1 (stereo not drawn) | -3 | 43* | -6 | -1 | . | . | GRK2 confirm 2=3;FAM quench SP=100
Cc1nc2c(sc(=S)n2Cc2ccco2)c(=O)n1CC(=O)Nc1ccccc1Cl | -3 | 84* | -13 | -2 | -4 | 118
Cc1c(Cl)cccc1NS(=O)(=O)c1cn(C)c(=O)n(C)c1=O | 3 | 59* | 4 | -1 | -2 | 102
COc1cc(C2C(=O)N(C3CCCC3)CC(=O)N2Cc2ccco2)ccc1OC(C)C (stereo not drawn) | 5 | 58* | -9 | 6 | -1 | 99
Cc1c(NC(=O)c2ccc(S(=O)(=O)N(C)C)cc2)cccc1-n1cnnn1 | 1 | 94* | 0 | 1 | -3 | 98
COc1cc(/C=N/Nc2ccc(C(=O)O)cc2)cc(OC)c1OC | 3 | 1 | 9 | 17 | . | .
CN1C(N)=NC(=O)/C1=C/c1ccccc1F | 10 | 0 | -5 | 3 | . | .
COCCNC(=O)CN1N=C(c2ccc(C)cc2)CCC1=O | 1 | 3 | 9 | 5 | . | .
Cc1cc(C)cc(OCC(=O)OCC(=O)c2cc(C)n(C3CC3)c2C)c1 | 0 | 39 | 0 | -2 | 7 | 101
O=C(NC1CCCCC1)C(c1ccc2ncccc2c1)N(Cc1ccc(F)cc1)C(=O)c1ccc2c(c1)OCCO2 (stereo not drawn) | 1 | 48* | 0 | 10 | 2 | 100
Cc1ccc2c(c1)cc(C(=O)NCc1ccccc1)n2C | -8 | 0 | 1 | 0 | . | .
CSc1ccc(-c2ccco2)nn1 | ? | 0 | 16 | -1 | . | .
Cc1ccc(CNC(=O)CSc2nc3n[nH]c(C)c3c(=N)n2-c2cccc(C)c2)cc1 | ? | 99* | 27 | 0 | -1 | 101
C=CCc1c(C)nc(-c2ccccc2)nc1Nc1ccc(O)cc1 | 7 | 100* | 10 | -7 | . | . | GRK2 confirm 2=-7;FAM quench SP=100
CCOc1ccc(NC(=O)CN(C)C(=O)CCc2nc3ccccc3c(=O)[nH]2)cc1OCC | . | . | 8 | 50 | . | .
Cc1ccc(CSc2nnc(-c3ccc(S(=O)(=O)N4CCCC4)cc3)o2)cc1 | -3 | 59* | -9 | -9 | -2 | 95
Cc1ccc(S(=O)(=O)N2CCOCC2)cc1NC(=O)COC(=O)/C=C/c1ccco1 | 6 | 63* | -11 | 2 | 9 | 91
Cn1cncc1C#Cc1ccc2cc(C(C)(C)O)oc(=O)c2c1 | -1 | 5 | 20 | 2 | . | .
O=C(NCCOC(=O)c1ccc([N+](=O)[O-])cc1)c1cccnc1 | 0 | 2 | -44 | -2 | . | .
O=C(Cc1cccs1)NNC(=O)C12CC3CC(CC(C3)C1)C2 | -1 | 0 | -15 | -5 | . | .
Cc1ccc2[nH]c3c(=O)n(CC(=O)NCCCN(C)Cc4ccccc4)ncc3c2c1 | -5 | 0 | . | 8 | . | .
CCN(CC(=O)Nc1c(F)cccc1F)C(=O)/C=C/c1ccc2ccccc2n1 | 3 | 94* | 10 | -2 | 31 | 92
COc1ccc(C(=O)Nc2nc(CC(=O)NCc3c(F)cccc3F)cs2)cc1 | . | . | 9 | -11 | . | .
O=C(COC(=O)c1ccc2c(c1)OCCO2)NCc1ccc(Cl)cc1 | . | . | -70 | -2 | . | .
CCNc1nc(NCC)nc(SCCOc2ccc(C)cc2)n1 | -4 | 2 | 3 | -16 | . | .
SMILES | HDAC3 inhib | GRK2 aptamer HTS | Neddyl block | Cardio protect | GRK2 inh confirm | FAM quench CP1 | others
O=C(Cn1c(C(F)(F)F)nc2ccccc21)OCC(=O)c1c[nH]c2ccccc12 | 7 | 80* | 0 | -1 | . | . | GRK2 confirm 2=-43;FAM quench SP=102
CCc1nc2ccc(C(=O)N(C)CCCN(C)C)cn2c1N(C)CCCc1ccccc1 | . | . | 3 | -2 | . | .
Cc1ccccc1C1c2[nH]c3ccccc3c2C[C@H]2C(=O)N(c3ccccc3C(=O)NCCN3CCOCC3)C(=O)N12 (stereo partly drawn) | 8 | 0 | 14 | 29 | . | .
Cc1cccc(-c2nc(CN3CCCC(C(=O)NC4CCCCCC4)C3)c(C)o2)c1 (stereo not drawn) | 4 | 3 | -1 | -18 | -4 | 103
Cc1ccccc1NC(=O)CCC(=O)N/N=C/c1cc([N+](=O)[O-])ccc1O | -3 | 1 | -28 | 44 | . | .
CSCCC(c1nc2ccccc2[nH]1)n1c(-c2cc(C(F)(F)F)cc(C(F)(F)F)c2)nc2ccccc21 (stereo not drawn) | . | . | 9 | . | . | .
C=CCSC1=C(C#N)C(c2ccccc2OCC)CC(=O)N1 (stereo not drawn) | -3 | 37 | -22 | 0 | 1 | 101
COC(=O)CSc1nnc(-c2ccc(S(=O)(=O)N3CCCC3)cc2)o1 | 2 | 0 | 5 | 6 | . | .
COc1ccc(S(=O)(=O)N2CCCCC2)cc1NC(=O)CCNC(=O)c1ccc(Cl)cc1 | -1 | 47* | -1 | -3 | 0 | 104 | GRK2 confirm 2=-8;FAM quench SP=106
Cn1c(O)c(N=Nc2ccccc2)c2ccccc21 | -1 | 2 | -1 | -2 | . | .
COc1ccc(-c2cnc3c(NC(C)=O)cc(-c4cccc(NS(C)(=O)=O)c4)cn23)cc1OC | . | . | 13 | 47 | . | .
O=C(Nc1ccc(S(=O)(=O)Nc2nccs2)cc1)c1cc(-c2ccccn2)nc2ccccc12 | 7 | 1 | -27 | 6 | . | .
COc1ccc([C@H]2CC(=O)C=C(c3ccccc3-c3ccccc3)C2)cc1 | 0 | 0 | -25 | -9 | . | .
CC1CCCC(C)N1C(=O)COC(=O)c1c[nH]c2ccccc12 (stereo not drawn) | 5 | 1 | -9 | 5 | . | .
Cc1ccc(-n2ncc3c2CCCC3NC(=O)CCc2cnccn2)cc1C (stereo not drawn) | 0 | 0 | 2 | -4 | . | .
COCCN(CC(=O)Nc1cccc(C)c1C)C(=O)c1cc2c(s1)CCC2 | -1 | 21 | 12 | -8 | . | .
Cc1ccc(NC2c3ncccc3C(=O)N2Cc2ccc(F)cc2)cc1 (stereo not drawn) | 1 | 76* | 1 | -2 | 0 | 104
